{"source": "PubChem BioAssay AID624273", "about": "(Broad Institute, 2012)", "note": "Among all 1,000 compounds or so, about 230 (23%) were called active. About 1% were inconclusive and are not listed. The rule behind the calls is not given here. This is one part of the list. Results with a measured potency or affinity are listed apart."}
{"biological_target": "Long-chain-fatty-acid--AMP ligase FadD28 (Mycobacterium tuberculosis (strain ATCC 25618 / H37Rv)) (UniProt P9WQ59)", "sequence (P9WQ59 whole entry, looked up)": "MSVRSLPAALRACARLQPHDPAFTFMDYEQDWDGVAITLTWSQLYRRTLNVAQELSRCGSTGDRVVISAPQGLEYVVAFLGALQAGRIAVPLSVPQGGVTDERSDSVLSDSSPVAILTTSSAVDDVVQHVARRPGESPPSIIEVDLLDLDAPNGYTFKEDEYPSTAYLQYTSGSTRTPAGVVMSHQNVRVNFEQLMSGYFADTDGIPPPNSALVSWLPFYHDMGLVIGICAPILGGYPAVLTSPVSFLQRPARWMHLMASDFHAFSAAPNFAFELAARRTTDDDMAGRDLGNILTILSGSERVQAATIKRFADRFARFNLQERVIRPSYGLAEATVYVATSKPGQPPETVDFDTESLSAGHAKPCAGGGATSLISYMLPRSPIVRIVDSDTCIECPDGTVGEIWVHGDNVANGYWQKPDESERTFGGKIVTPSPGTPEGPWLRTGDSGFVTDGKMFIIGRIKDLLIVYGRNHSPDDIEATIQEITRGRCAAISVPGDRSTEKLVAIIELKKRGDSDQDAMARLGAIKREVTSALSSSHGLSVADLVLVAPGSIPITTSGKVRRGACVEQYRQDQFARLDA", "assay": "inhibitors of FadD28 bisubstrate probe binding, dose response, biochemical, fluorescence polarization, cherry-pick (AID 624273)", "details": "series mostly up to 50 µM"}
{"compound": "O=C(NCC(c1cccs1)N1CCOCC1)c1cc2ccccc2oc1=O", "note": "(stereo not drawn)", "outcome": "inactive"}
{"compound": "O=c1c2c3c(sc2nc2n1CCC2)CCCC3", "outcome": "inactive"}
{"compound": "CCc1cccc2c(C(=O)CN3C(=O)NC(C)(c4cccc5ccccc45)C3=O)c[nH]c12", "note": "(stereo not drawn)", "outcome": "inactive"}
{"compound": "CC(C)C(NC(=O)c1ccc2c(c1)OCO2)C(=O)N/N=C/c1cccs1", "note": "(stereo not drawn)", "outcome": "inactive"}
{"compound": "NC(Cc1ccc(C(F)(F)F)cc1)c1csc(NC(=O)Nc2ccccc2)n1", "note": "(stereo not drawn)", "outcome": "inactive"}
{"compound": "Oc1ccccc1/C=N/n1c2ccccc2c2ccccc21", "outcome": "inactive"}
{"compound": "CCN=c1scc(-c2ccco2)n1/N=C/c1ccc(OC)c(O)c1", "outcome": "inactive"}
{"compound": "Oc1ccc(/C=N/N(Cc2ccccc2)c2ccccc2)c(O)c1O", "outcome": "inactive"}
{"compound": "CN=c1scc(-c2ccco2)n1/N=C/c1ccc(O)c(O)c1", "outcome": "inactive"}
{"compound": "CCOC(=O)c1c(-c2ccc(C)s2)csc1NC(=O)c1cccs1", "outcome": "inactive"}
{"compound": "CCOc1ccccc1NC(=O)CSc1nnc(-c2ccncc2)o1", "outcome": "inactive"}
{"compound": "CCOc1ccc(C(=O)Nc2cc(-c3nc4ccccc4[nH]3)ccc2C)cc1[N+](=O)[O-]", "outcome": "inactive"}
{"compound": "CC(C)NCC(=O)Nc1c2c(nc3ccccc13)CCC2", "outcome": "inactive"}
{"compound": "O=c1[nH]nc(-c2ccccc2)cc1-c1ccccc1", "outcome": "inactive"}
{"compound": "COc1ccccc1CN1CCCC(C(=O)N2CCCCC2)C1", "note": "(stereo not drawn)", "outcome": "inactive"}
{"compound": "COc1cccc(/C=N/Nc2nc(C)cc(=O)[nH]2)c1OC", "outcome": "inactive"}
{"compound": "CCOC(=O)C1=C(C)NC(C)=C(C(=O)OCC)C1c1sccc1C", "outcome": "inactive"}
{"compound": "COc1cccc(CN(C)C(=S)Nc2ccc(C)c(C)c2)c1", "outcome": "inactive"}
{"compound": "CCOc1ccc(-n2c(=O)c3sccc3n(CC(=O)Nc3cccc(OC)c3)c2=O)cc1", "outcome": "inactive"}
{"compound": "Nc1ccc(NC(=O)NC2CCCCC2)cc1[N+](=O)[O-]", "outcome": "inactive"}
{"compound": "O=C(Nc1cccc(F)c1)NC1CCCCCCC1", "outcome": "inactive"}
{"compound": "N=c1n(Cc2ccccc2)c2ccccc2n1CC(O)c1ccco1", "note": "(stereo not drawn)", "outcome": "inactive"}
{"compound": "CC(=O)Nc1ccc(OC(F)(F)C(F)F)c(NC(C)=O)c1", "outcome": "inactive"}
{"compound": "CCn1ncc(NC(=S)NCCc2ccccc2)c1C(N)=O", "outcome": "inactive"}
{"compound": "CC(C)CC(=O)Nc1nnc(S(=O)(=O)N(C)c2ccc(Cl)cc2)s1", "outcome": "inactive"}
{"compound": "COc1ccc(/C=N/n2c(SC)nnc(C(C)(C)C)c2=O)cc1OC", "outcome": "inactive"}
{"compound": "COc1ccc(/C=N/NC(=O)CN(C2=NS(=O)(=O)c3ccccc32)c2ccccc2)cc1OC", "outcome": "inactive"}
{"compound": "c1ccc(-c2nnc(N3CCCC3)nc2-c2ccccc2)cc1", "outcome": "inactive"}
{"compound": "CC(O)(c1cccnc1)c1nc(-c2cccc(C(F)(F)F)c2)cs1", "note": "(stereo not drawn)", "outcome": "inactive"}
{"compound": "Cc1ccc(C(=O)OCC(=O)c2ccc(Br)cc2)cc1S(=O)(=O)N1CCOCC1", "outcome": "inactive"}
{"compound": "CCN(CC)S(=O)(=O)c1cccc(C(=O)NCCCN2CCOCC2)c1", "outcome": "inactive"}
{"compound": "O=C(COC(=O)c1ccc(Cl)c(S(=O)(=O)N2CCCCCC2)c1)Nc1ccccc1", "outcome": "inactive"}
{"compound": "COc1ccc(CCNC(=O)c2ccc(Cl)c(S(=O)(=O)N(C)c3ccccc3)c2)cc1", "outcome": "inactive"}
{"compound": "O=C(NCCc1c[nH]c2ccccc12)/C(=C/c1ccco1)NC(=O)c1ccco1", "outcome": "inactive"}
{"compound": "COc1ccc(CC(=O)Nc2nnc(SCc3ccccc3)s2)cc1S(=O)(=O)N1CCOCC1", "outcome": "inactive"}
{"compound": "Cc1oc(/C=N/NS(=O)(=O)c2ccccc2)cc1Br", "outcome": "inactive"}
{"compound": "Cc1sc(-n2c(C)cc(/C=C3\\SC(=S)NC3=O)c2C)c(C#N)c1C", "outcome": "inactive"}
{"compound": "O=C1C2ON(c3ccccc3)C(c3ccccn3)C2C(=O)N1c1ccc(Br)cc1", "note": "(stereo not drawn)", "outcome": "inactive"}
{"compound": "Cn1nnnc1NCc1cccc(Cl)c1", "outcome": "inactive"}
{"compound": "Cc1nnc(NC(=O)c2sc3nc(-c4cccs4)cc(C(F)(F)F)c3c2N)s1", "outcome": "inactive"}
{"compound": "O=C(Cn1cnc2c(oc3nc4c(cc32)CCCC4)c1=O)Nc1cccc(Cl)c1", "outcome": "inactive"}
{"compound": "COc1ccccc1NC(=O)CSCC(=O)N1c2ccccc2CCc2ccccc21", "outcome": "inactive"}
{"compound": "N#Cc1ccccc1NC(=O)c1cc(=O)c2ccccc2o1", "outcome": "inactive"}
{"compound": "NC(Cc1ccc(Cl)cc1)c1csc(NC(=O)Nc2ccccc2)n1", "note": "(stereo not drawn)", "outcome": "inactive"}
{"compound": "Nc1ccc(C(CC(=O)O)n2cccc2)cc1", "note": "(stereo not drawn)", "outcome": "inactive"}
{"compound": "Cc1ccc(Cn2nnc3c(=O)[nH]c(C4CCN(S(=O)(=O)Cc5ccccc5)CC4)nc32)cc1", "outcome": "inactive"}
{"compound": "COc1cc(/C=C2/C(=O)NN(c3ccc(Cl)cc3)C2=O)ccc1OC(=O)c1ccco1", "outcome": "inactive"}
{"compound": "COc1cc(/C=C2/C(=O)NN(c3cccc(Cl)c3)C2=O)cc(OC)c1O", "outcome": "inactive"}
{"compound": "Cc1ccc(OCC(=O)NCCS(=O)(=O)N2CCN(c3ccccc3)CC2)cc1", "outcome": "inactive"}
{"compound": "COc1ccc(S(=O)(=O)N2CCCCC2)cc1NC(=O)CN1CCN(C(C)=O)CC1", "outcome": "inactive"}
{"compound": "CCc1cccc(NC(=O)Cn2c(=O)oc3cc(S(=O)(=O)N4CCOCC4)ccc32)c1", "outcome": "inactive"}
{"compound": "CCC(=O)c1ccc(OCC(=O)Nc2cccc(S(=O)(=O)N3CCCCCC3)c2)cc1", "outcome": "inactive"}
{"compound": "Cc1cccc(NC(=O)c2cccc(S(=O)(=O)N3CCc4ccccc4C3)c2)n1", "outcome": "inactive"}
{"compound": "CN(CC(=O)N1CCc2ccccc21)S(=O)(=O)c1cccc2cccnc12", "outcome": "inactive"}
{"compound": "Cc1ccc(S(=O)(=O)N(C)C)cc1NC(=O)C(C)[N+]12CCN(CC1)CC2", "note": "(stereo not drawn)", "outcome": "inactive"}
{"compound": "CC1CCCN(Cc2c(O)ccc3c(=O)c(-c4nc5ccccc5s4)c(N)oc23)C1", "note": "(stereo not drawn)", "outcome": "inactive"}
{"compound": "CN1C(=O)C2C=CC1C1C(=O)N(c3ccccc3)C(=O)C21", "note": "(stereo not drawn)", "outcome": "inactive"}
{"compound": "Cc1ccc(S(=O)(=O)N(C)C)cc1NC(=O)CSc1nnnn1-c1ccc(O)cc1", "outcome": "inactive"}
{"compound": "CC1(C)Cc2nc3oc4c(NCc5ccccc5)ncnc4c3cc2CO1", "outcome": "inactive"}
{"compound": "CCN=c1scc(C)n1/N=C/c1cc(Br)c(O)c(Br)c1", "outcome": "inactive"}
{"compound": "O=C(CSc1ccc(Br)c2cccc(Cl)c12)Nc1ccc(S(=O)(=O)Nc2nccs2)cc1", "outcome": "inactive"}
{"compound": "O=C(CSc1ncn[nH]1)Nc1ccc(S(=O)(=O)Nc2ncccn2)cc1", "outcome": "inactive"}
{"compound": "COc1ccccc1[C@@H]1C(c2cccc(C)c2)=NN(c2ccccc2)[C@H]1C(=O)N1CCOC1=O", "outcome": "inactive"}
{"compound": "COc1ccccc1COC(=O)c1cccc(S(=O)(=O)N2CCCC2)c1", "outcome": "inactive"}
{"compound": "O=c1cc(CN2CCc3ccccc32)c2ccc(O)cc2o1", "outcome": "inactive"}
{"compound": "O=C(O)Cc1ccc2c(c1)N(S(=O)(=O)c1cccs1)CC(C(=O)O)O2", "note": "(stereo not drawn)", "outcome": "inactive"}
{"compound": "OCCN1CCN(c2ncnc3c2ncn3[C@H]2CN(Cc3ccncc3)C[C@@H](CO)O2)CC1", "outcome": "inactive"}
{"compound": "COc1ccc(CCNC(=O)CN(c2ccc(C)cc2)S(=O)(=O)c2c(C)noc2C)cc1OC", "outcome": "inactive"}
{"compound": "Nc1ccc2c(c1)[nH]c(=O)c1cc(N)ccc12", "outcome": "inactive"}
{"compound": "NS(=O)(=O)c1cccc(NS(=O)(=O)c2ccc(/C=C/C(=O)OCC(=O)c3ccccc3)cc2)c1", "outcome": "inactive"}
{"compound": "COc1ccccc1NS(=O)(=O)c1cccc(NC(=O)Nc2cccc(Cl)c2)c1", "outcome": "inactive"}
{"compound": "Cc1cc(NS(=O)(=O)c2ccc(NC(=O)Cc3ccccc3)cc2)nc(C)n1", "outcome": "inactive"}
{"compound": "CC(=O)Nc1ccc(S(=O)(=O)NC2=C(N3CCN(c4ccc(F)cc4)CC3)C(=O)c3ccccc3C2=O)cc1", "outcome": "inactive"}
{"compound": "O=[N+]([O-])c1cc(S(=O)(=O)Nc2cccc(C(F)(F)F)c2)ccc1-n1nnc2ccccc21", "outcome": "inactive"}
{"compound": "O=C1C(Cl)=C(NCCN2CCOCC2)C(=O)c2ccccc21", "outcome": "inactive"}
{"compound": "O=C(NN=C1CCCC1)c1cc(Cl)cc(Cl)c1O", "outcome": "inactive"}
{"compound": "N#Cc1cc2c(nc1SCc1ccc(Cl)nc1)CCCCC2", "outcome": "inactive"}
{"compound": "Cc1ccc2oc(C(=O)N3CCCCCC3)c(C)c2c1", "outcome": "inactive"}
{"compound": "O=C(CSc1ccccn1)N1CCN(S(=O)(=O)c2ccc(Cl)cc2)CC1", "outcome": "inactive"}
{"compound": "Cc1ccnc(NC(=O)CCC(=O)N(CC(=O)NCC2CCCO2)Cc2ccc(F)cc2)c1", "note": "(stereo not drawn)", "outcome": "inactive"}
{"compound": "Cc1cc[n+](CC(=O)c2cc3ccccc3oc2=O)cc1", "outcome": "inactive"}
{"compound": "O=C1NC(=O)N(Cc2ccc(F)cc2)C(=O)/C1=C\\c1ccoc1", "outcome": "inactive"}
{"compound": "COc1ccc(C(=O)N/N=C2\\SCC(=O)N2Cc2ccc3c(c2)OCO3)c(OC)c1", "outcome": "inactive"}
{"compound": "CCNC(=S)N1CCN(CC(=O)Nc2ccc(Br)cc2)CC1", "outcome": "inactive"}
{"compound": "Nc1ccccc1/C=N\\N=C/c1ccccc1N", "outcome": "inactive"}
{"compound": "COc1ccc(CCNC(=O)CCNC(=O)N2CC(=O)Nc3ccccc32)cc1", "outcome": "inactive"}
{"compound": "CN(C)C1(c2nnnn2-c2ccc(Cl)cc2)CCCCC1", "outcome": "inactive"}
{"compound": "O=C(c1[nH]c(C(F)(F)F)nc1-c1ccccc1)N1CCN(c2ccccn2)CC1", "outcome": "inactive"}
{"compound": "N#Cc1c(C#N)c(-c2ccccc2)n(-c2ccc(C(=O)O)cc2)c1N", "outcome": "inactive"}
{"compound": "CC(=O)Nc1ccc(/C=N\\NC(=O)CNS(=O)(=O)c2ccc([N+](=O)[O-])cc2)cc1", "outcome": "inactive"}
{"compound": "COc1ccc(/C=C/C(=O)N2CC(C)OC(C)C2)cc1OC", "note": "(stereo not drawn)", "outcome": "inactive"}
{"compound": "COC(=O)CSc1nnc(CNC(=O)c2cc(OC)cc(OC)c2)n1-c1ccc(F)cc1", "outcome": "inactive"}
{"compound": "O=c1[nH]c(=S)[nH]c2c1C(c1ccc(Br)cc1)c1c([nH]c(=S)[nH]c1=O)O2", "outcome": "inactive"}
{"compound": "O=C(OCC(=O)N1CCCC1)c1cccs1", "outcome": "inactive"}
{"compound": "O=C1NCCN(C(=O)CCc2nnc(-c3ccsc3)o2)C1c1ccc(F)cc1", "note": "(stereo not drawn)", "outcome": "inactive"}
{"compound": "COc1ccc(C2(CNC(=O)c3ccc(OC)c([N+](=O)[O-])c3)CCCCC2)cc1OC", "outcome": "inactive"}
{"compound": "Cc1ccc(-c2nn(-c3ccccc3)cc2/C=C2\\SC(=S)N(CCCCCC(=O)O)C2=O)o1", "outcome": "inactive"}
{"compound": "O=C(O)CCCN1C(=O)/C(=C/c2ccc(-c3nc4ccccc4s3)o2)SC1=S", "outcome": "inactive"}
{"compound": "CC1(c2ccc(OC(F)F)cc2)NC(=O)N(CC(=O)Nc2ccc3[nH]c(=O)[nH]c3c2)C1=O", "note": "(stereo not drawn)", "outcome": "inactive"}
{"compound": "CC(C)CNC(=O)c1cc(S(=O)(=O)N2CCOCC2)ccc1N1CCCC1", "outcome": "inactive"}
{"compound": "Cc1ccc(NS(=O)(=O)c2ccc(NC(=O)CN(c3cc([N+](=O)[O-])ccc3C)S(C)(=O)=O)cc2)c(C)c1", "outcome": "inactive"}
{"compound": "Cc1ccccc1-c1cc2nc(NCc3ccccc3)n(C)c(=O)c2s1", "outcome": "inactive"}
{"compound": "COC(=O)Cc1cc(=O)n(-c2nc3ccccc3s2)[nH]1", "outcome": "inactive"}
